Laboratory results published in PubChem BioAssay (NCATS).
Records with an inconclusive call do not appear. Unmarked numbers belong to inactive results. Activity calls are given as the source filed them. Calls come from the whole dose curve; as a rule, active = well fitted inhibition curve with a large enough effect; inconclusive = small, poorly fitted or top-dose-only effect; inactive = flat fitted curve, though single readings scatter.

assay: BET inhibitor-based combinations targeting novel dependencies in MECOM-rearranged (r) AML: AML-194 cell line (AID 2202237; note: nearly all actives have a fitted effect of over 40% in size;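 for viability (% of control): plate controls were vehicle wells for no effect and wells without cells for full effect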); details: AML-194 (MECOM-r AML) viability, CellTiter-Glo, 48 h; series mostly up to 46 µM; viability (% of control): at the top concentration
How it was run: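 Cells were plated at 500 per well and exposed to an 11-point dose series of each drug for 48 hr. Viability was measured by CellTiter-Glo luminescence, normalized to DMSO and empty-well controls, and summarized as AUC and per-cell-line Z-AUC.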
Potency is the fitted concentration of half-maximal effect.

Structure (SMILES)	viability (% of control)	Potency
O=C1CC(c2c[nH]c3ccc(F)cc23)C(=O)N1 (configuration not stated)	104%	
CC(C)(c1ccc(OCC(O)CO)cc1)c1ccc(OCC(O)CCl)cc1 (configuration not stated)	89.6%	
O=C(Nc1cccc(C(F)(F)F)c1)c1cccc2cc(Oc3cc(CO)ncn3)ccc12	110%	
Cc1[nH]nc2ncc(C(=O)N3CCC[C@H]3c3ccc(Cl)cc3)cc12	106%	
C#C[C@]1(O)CC[C@H]2[C@@H]3[C@H](C)CC4=C(CCC(=O)C4)[C@H]3CC[C@@]21C	100%	
Nc1nc(F)nc2c1ncn2[C@@H]1O[C@H](COP(=O)(O)O)[C@@H](O)[C@@H]1O		4170 nM (active)
C[C@@H](C(=O)Nc1ccc(Cl)cc1)C1CCC(c2ccnc3ccc(F)cc23)CC1 (some centres not stated)	99.1%	
C#Cc1cccc(Nc2ncnc3cc4c(cc23)OCCOCCOCCO4)c1	102%	
O=C(O)CC(C(=O)O)n1c(O)c(C2=c3cc(Br)ccc3=NC2=O)sc1=S (configuration not stated)	96.7%	
COc1cc([C@@H](CC(=O)O)c2ccc(C)c(CN3C[C@@H](C)Oc4ccccc4S3(=O)=O)c2)cc2nnn(C)c12	95.7%	
CC[C@@H](Oc1cccc(CN(CCCOc2ccc(OC)cc2)c2nc3ccccc3o2)c1)C(=O)O	99.9%	
CO[C@@]12[C@H](COC(N)=O)C3=C(C(=O)C(C)=C(N)C3=O)N1C[C@@H]1N[C@@H]12	93.6%	
CN[C@@H](C)C(=O)N[C@@H]1C(=O)N(Cc2c(C)ccc3ccccc23)c2ccc(C#N)cc2N(C(C)=O)[C@H]1C	86.6%	
Cc1nc2ccc(CN(C)c3ccc(C(=O)N[C@@H](CCC(=O)O)C(=O)O)s3)cc2c(=O)[nH]1		332 nM (active)
C#CCN(C)CC1=Cc2ccccc2Oc2ccccc21	112%	
CC(=O)CC(c1ccccc1)c1c(O)c2ccccc2oc1=O (configuration not stated)	98.3%	
O=C(Cc1ccccc1)Nc1nnc(CCSCCc2nnc(NC(=O)Cc3ccccc3)s2)s1	84.2%	
O=C(O)c1ccccc1-c1ccc(/C=c2\sc3nc4cc(Br)cnc4n3c2=O)o1	90.6% [at 15.6 µM]	
Clc1ccc(CCC(Cn2ccnc2)Sc2c(Cl)cccc2Cl)cc1 (configuration not stated)	86.4%	
Cc1cc(C)c(S(=O)(=O)N(CCc2cccc(Br)c2)Cc2ccc(-c3cccc(S(C)(=O)=O)c3)cc2)c(C)c1	99.4%	
O=C(/C=C\n1cnc(-c2cc(C(F)(F)F)cc(C(F)(F)F)c2)n1)NNc1ccccn1		417 nM (active)
CNC(=O)[C@H](Cc1c[nH]c2ccccc12)NC(=O)[C@@H](CC(=O)NO)CC(C)C	108%	
COc1ncc(Nc2ncc(C(C)N3CCN(S(C)(=O)=O)CC3)cc2-c2nc(C)nc(N)n2)cc1F (configuration not stated)	26.2%	
c1ccc2[nH]c(-c3cscn3)nc2c1		18600 nM (active)
NC(=O)c1cc(F)cc2c1C(=O)N(C1CCN(C3CCC(F)(F)CC3)CC1)C2	98.6%	
CC[C@H]1OC(=O)[C@H](C)C(=O)[C@H](C)[C@@H](O[C@H]2O[C@H](C)C[C@H](N(C)C)[C@H]2O)[C@](C)(OC)C[C@@H](C)C(=O)[C@H](C)[C@H]2N(CCCCn3cnc(-c4cccnc4)c3)C(=O)O[C@]12C	98.8%	
Cc1ccc(C2=Nc3ccc(Cl)cc3OC2)cc1	107%	
